Measured values reported in PubChem BioAssay (NCATS).
Records with an inconclusive call do not appear. A call without a number means that no potency is given here. Activity calls are given as the source filed them. The call rests on the fitted dose curve; in most records, active means well fitted curve in the direction sought with a large enough effect; inconclusive means small, poorly fitted or top-dose-only effect, or another doubt; inactive means no such curve, though single readings can be large; an effect the other way counts as inactive or inconclusive.

system: Nanoluciferase (engineered Oplophorus gracilirostris luciferase); experiment: Primary Nanoluciferase (NLuc) qHTS assay for identification of artifact compounds. (AID 1845222); settings: NLuc-conditioned medium, Nano-Glo luminescence, 5 min; series mostly up to 54.1 µM;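 further: NLuc secreted into diluted conditioned medium of S16 cells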
Outline: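 Concentration-response data were obtained by luminescence after 5 min with Nano-Glo substrate at 1:100. The enzyme was diluted S16 NLuc-expressing cell medium, preincubated with compound for 15 min at RT. Curves were fitted with a 4-parameter Hill model.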

| SMILES | Potency |
| --- | --- |
| COc1ccc(S(=O)(=O)n2cnc3cc(C)c(C)cc32)cc1 | inactive |
| CC(=O)C1=CCC2C3CC=C4CC(O)CC(O)C4(C)C3C(O)CC12C (centres undefined) | inactive |
| CC(C)C[C@@H]1NC(=O)[C@@H](Cc2ccccc2)NC(=O)C(CCCCCC(=O)C2CO2)NC(=O)[C@@H]2CCCCN2C1=O (some centres undefined) | inactive |
| C=C1CC[C@@H](O)[C@]2(C)C[C@H]3OC(=O)C(=C)[C@H]3CC12 (some centres undefined) | inactive |
| CC1CCCC(O)CCC/C=C/c2cc(OS(=O)(=O)O)cc(O)c2C(=O)O1 (centres undefined) | inactive |

system: not listed separately; experiment: Primary redox qHTS assay for identification of artifact compounds. (AID 1845223); settings: Amplex Red/HRP redox cycling with DTT, fluorescence; series mostly up to 53.8 µM
Outline: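 Amplex Red (25 uM) and HRP (250 mU/mL) in HBSS, with compounds for 15 min, then 250 uM DTT for 30 min, room temperature, dark. Fluorescence 525/598 nm read; normalized to DMSO and 10 uM DA3003; Hill fit.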

| SMILES | Potency |
| --- | --- |
| COc1cc(/C=C2\CC[C@H]3COC[C@@H](c4cc(F)c(F)c(F)c4)N3C2=O)ccc1-n1cnc(C)c1 | inactive |
| CNC(=O)c1cc(Oc2ccc(NC(=O)c3cccc(C(F)(F)F)c3)cc2)ccn1 | inactive |
| COc1cccc(OCCCN)c1-c1cc(Nc2cnc(C#N)cn2)n[nH]1 | inactive |
| COC(=O)C[C@H]1C(C)(C)[C@H](OC(=O)c2ccccc2)C2CC3=C4CC(=O)O[C@@H](c5ccoc5)[C@]4(C)CCC3[C@@]1(C)C2=O (some centres undefined) | inactive |
| OC[C@H]1O[C@@H](OC/C=C/c2ccc(O)cc2)[C@H](O)[C@@H](O)[C@@H]1O | inactive |
| CC(C)(CO)c1cc2cc(NC(=O)C3(c4ccc5c(c4)OC(F)(F)O5)CC3)c(F)cc2n1CC(O)CO (centres undefined) | inactive |
| C/C=C(\C)C(=O)O[C@H]1C[C@](C)(O)[C@H]2CC=C(C)[C@H]2[C@@H]2OC(=O)[C@H](C)[C@H]21 | inactive |
| Nc1nc(OCc2cc(Br)cs2)c2[nH]cnc2n1 | inactive |
| CC(C)(Cc1ccccc1)NCC(O)c1ccc(O)c(NS(C)(=O)=O)c1 (centres undefined) | inactive |
